About 83,000 compounds went through this panel and 20% of them were active in at least one assay; those are over-represented in the sample as a whole.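 Note: values are percent growth. 100 is the growth of untreated cells, values between 100 and 0 indicate rising inhibition; between -100 and 0 indicates cell death.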 Unmarked numbers belong to inactive results. Active and inactive are the calls of the source.
Each molecule was assayed on SNB-19 CNS (assay: NCI-60 one-dose screen, 48 h (100 = growth as untreated, 0 = no growth, -100 = all killed)). Details: 10 µM unless noted.
Method: Growth inhibition of the SNB-19 human tumor cell line is measured as a screen for anti-cancer activity. Cells are grown in 96 well plates and exposed to the test compound for 48 hours. Compounds are tested at a single concentration, which is 10^-5 M for most compounds. The reported endpoint is percent growth (GI% or GIPRCNT), where numbers from 0 - 100% represent growth inhibition, and numbers from -100% - 0 represent cell death. For example, a value of 40 represents 60% growth inhibition. A value of 0 means no net growth occurred over the course of the experiment. A value of -40 indicates 40% of cells at the beginning of the experiment died by the end of the experiment. A value of -100 means all cells are dead at the end of the experiment.
NCI-60 Human Tumor Cell Lines Screen was performed using the standard one-dose NCI protocol, which is described in more detail at https://dtp.cancer.gov/discovery_development/nci-60/default.htm.
Compounds with GIPRCNT values below 10 were considered active. Activity score was based on GIPRCNT using the following formula: […]
Score is 0 for GIPRCNT values of 100 or above, 50 for GIPRCNT values of 0, and 100 for GIPRCNT values of -100.

In order of rising growth:
1. O=C(Nc1cc(Cl)cc(Cl)c1)Nc1ccc2oc(=O)ccc2c1  13.3%
2. Oc1ccc(CSc2nnc(-c3ccncc3)o2)c2cccnc12  17.6%
3. O=C(NNc1nc2cc(F)cc(F)c2n2cccc12)c1ccncn1  21.9%
4. COc1ccccc1/C=C/C=N/NC1=NC2C(S1)N(C)C(=O)N2c1ccccc1 (stereo not given)  22.7%
5. CCN1C(=O)N(CC)C2SC(N/N=C/c3ccccc3F)=NC21 (stereo not given)  24.6%
6. CCc1ccc(NC(=O)N[C@@H](Cc2cccc(F)c2)C(=O)N[C@@H]2C(=O)N3CCC[C@H]3C(=O)N3CCCC[C@H]3C(=O)N[C@@H](CO)C(=O)N3C[C@H](C)C[C@H]3C(=O)O[C@H]2C)c(F)c1  28.1%
7. CS(=O)(=O)c1ccc2c(c1)c1c(n2S(=O)(=O)c2ccc(Cl)cc2)CCCC1  30.1%
8. CN(C)CCn1c2ccc(N)cc2c2nc3ccccc3nc21  32.1%
9. O=C(NNc1nc2cc(F)ccc2n2cncc12)c1cnccn1  33.7%
10. C/C(=N\NC(=S)Nc1ccc(Br)cc1)c1cc2ccccc2oc1=O  35.2%
11. CN(c1ccc(Br)cc1)S(=O)(=O)c1ccc(-c2cnc(C3CC3)o2)cc1  37.3%
12. NC(=O)c1c(NC(=O)c2cccc(OC(F)(F)F)c2)sc2c1CCC(=O)C2  43.1%
13. CC(=O)Nc1ccc(C)c(Nc2cc(-c3ccc(-n4cccn4)cc3)[nH]n2)c1  45.7%
14. Cn1cc2c(c1)-c1c(sc3nc(-c4ccc(NC(=O)Nc5cc(C(C)(C)C)on5)cc4)cn13)CC2  46.7%
15. C=C1C(=O)O[C@@H]2C[C@@H](C)/C=C\C(=O)[C@](C)(OC(C)=O)C[C@H](OC(=O)/C(C)=C\C)[C@@H]12  60.1%
16. Cc1cc2nc(C(Cl)Cl)nc(-c3ccco3)n2n1  62.8%
17. CCOC(=O)c1nn(-c2ccccc2)c(=O)c2c(N)c(C#N)c(-c3cccs3)cc12  70.5%
18. O=S(=O)(Nc1ccc(C2CC2)cc1)c1ccc(-c2cnc(C3CC3)o2)cc1  73.7%
19. COc1ccc(N)cc1C(=O)Nc1cccc(-c2cc(=O)c3c(OC)c(OC)c(OC)cc3o2)c1  76.6%
20. O=C1[C@H]2Cc3c([nH]c4ccccc34)[C@H](c3ccc(Cl)cc3)N2C(=O)CN1C1CCN(Cc2c(Cl)cccc2Cl)CC1  80.6%
21. CNC(=O)c1cc(N2CCc3cc(NC(=O)Nc4ccc(Cl)c(Cl)c4)ccc32)ccn1  81.4%
22. CCOC(=O)C1=C(C)Nc2nnc(Nc3ccccc3)n2C1c1ccccc1 (stereo not given)  81.6%
23. CCNC(=O)Oc1ccc(/C(=C(/C)c2ccc(Cl)cc2)c2ccc(OCCN3CCCC3)cc2)cc1  81.6%
24. COc1ccc([C@H]2c3[nH]c4ccccc4c3C[C@@H]3C(=O)N(C4CCN(Cc5ccccc5)CC4)CC(=O)N23)c(OC)c1  83.1%
25. COc1ccc(N2CCN(C(=O)CSc3ccc(-c4nc5cc(C)c(C)cc5[nH]4)cn3)CC2)cc1  87.5%
26. COc1cc(-c2noc(C[C@@H](NC(=O)OCc3ccccc3)C(C)C)n2)cc(OC)c1OC  89.6%
27. Cc1ccc(-n2cc(/C=C/C(=O)c3ccc(S(C)(=O)=O)cc3)c(-c3ccc(S(C)(=O)=O)cc3)n2)cc1  89.8%
28. COc1ccc(CN2C(=O)/C(=C/c3nc(CO)cs3)SC2=S)cc1  93.8%
29. CC(C)(C)CC(C)(C)n1nnnc1C(Nc1ccccc1)c1cc2cccc3ccc4cccc1c4c32 (stereo not given)  95.1%
30. CC(=O)c1ccc(NC(=O)COc2ccc(C3SCC(=O)N3c3ccc(Br)cc3)cc2)cc1 (stereo not given)  95.2%
31. COc1ccc(/C=C/C(=O)c2nnn(-c3ccc(C(=O)O)cc3)c2C)cc1OC  96.3%
32. Cc1ccc(NC(=O)c2ccc(CN3CCN(C)CC3)c(I)c2)cc1Oc1ccc(-c2[nH]nc3ncnc(N)c23)cc1  96.5%
33. Cc1occc1-c1nc2s/c(=C\c3cn(-c4ccccc4)nc3-c3ccccc3)c(=O)n2n1  96.8%
34. CC1CCc2c(sc3nc(SCC(=O)N/N=C/c4cccc(O)c4O)n(-c4ccccc4)c(=O)c23)C1 (stereo not given)  98.1%
35. O=C(COc1ccc(C2SCC(=O)N2c2ccccc2)cc1)c1ccccc1 (stereo not given)  99.4%

In the case of COc1cc2c3c(n(CCCN4CCCC4)c(=O)c2cc1OC)-c1cc2c(cc1C3=O)OCO2, the growth is reported as -48.9% (active).
For O=C(Nc1cccc(-c2nc(-c3ccc(NC(=O)c4cccs4)cc3Cl)no2)c1)Nc1ccc(NC(=O)C2CC2)c(C(F)(F)F)c1, the growth was -17.7% (active).
For Cc1ccc(NC(=O)c2cc(/C=C/C(=O)NO)cc(C(F)(F)F)c2)cc1Nc1nccc(-c2cccnc2)n1, the growth was -0.0394% (active).

Work on CC(=O)NC(C)(C)C(=O)N1CCC[C@H]1C(=O)NC(C)(C)C(=O)N[C@@H](C)C(=O)NC(C)(C)C(=O)N[C@@H](C)C(=O)N[C@@H](CCC(N)=O)C(=O)NC(C)(C)C(=O)N[C@H](C(=O)NC(C)(C)C(=O)NCC(=O)N[C@@H](CC(C)C)C(=O)NC(C)(C)C(=O)N1CCC[C@H]1C(=O)N[C@H](C(=O)NC(C)(C)C(=O)NC(C)(C)C(=O)N[C@@H](CCC(N)=O)C(=O)N[C@@H](CCC(N)=O)C(=O)N[C@H](CO)Cc1ccccc1)C(C)C)C(C)C yielded a growth of 52.5% [4.25 µM].

CC[C@@](C)(NC(=O)C(C)(C)NC(=O)[C@@H](NC(=O)[C@@H]1CCCN1C(=O)C(C)(C)NC(=O)[C@H](CC(C)C)NC(=O)CNC(=O)C(C)(C)NC(=O)[C@@H](NC(=O)C(C)(C)NC(=O)[C@H](CCC(N)=O)NC(=O)[C@H](C)NC(=O)C(C)(C)NC(=O)[C@H](C)NC(=O)C(C)(C)NC(=O)[C@H](C)NC(=O)C(C)(C)NC(C)=O)C(C)C)C(C)C)C(=O)N[C@@H](CCC(N)=O)C(=O)N[C@@H](CCC(N)=O)C(=O)N[C@H](CO)CC1CCCCC1 gave a growth of 24.3% [5 µM].
